This is a sample that favours compounds with a hit; in the whole collection about 2.2% have one here.
HSP90 inh – blocks HSP90-mediated luciferase refolding in reticulocyte lysate; AID 1789; Rabbit reticulocyte lysate, luciferase refolding luminescence, 3 h; inhibition, % at 5.6 µM; hit rate 0.91% among 290,000;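 active = inhibition above the screen-wide mean plus 3 SD, computed separately per campaign, cut at about 16% in these data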;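 note: 0% = DMSO wells and 100% = 60 µM geldanamycin wells; inhibitors lower the luminescence because luciferase stays unfolded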
LGR2 antag – inhibitors of bursicon-induced Drosophila LGR2 receptor cAMP signaling; AID 720647; inhibition, % at 9.99 µM; hit rate 0.35% among 380,000; HEK293 LGR2, CRE-luciferase, bursicon-stimulated, 4 h;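 active = drop in luminescence signal, shown as inhibition above about 50% in the replicate tests, limit read from the data, passing the limit was not always enough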;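 note: agonist challenge used bursicon conditioned medium at about half maximal strength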
TROY NFkB inh – TROY signaling inhibition; Q293 LMP1-TROYcd NF-kB luciferase reporter, 4 h; inhibition, % at 10 µM; hit rate 0.98% among 360,000;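 active = compounds whose plate-normalised and pattern-corrected inhibition of the luciferase reporter signal at the single screening dose is 50% or more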
TWEAK Fn14 block – TWEAK-Fn14 signaling inhibition; TWEAK-stimulated Fn14 reporter cells, luciferase luminescence, 8 h; inhibition, % at 10 µM; hit rate 2% among 360,000; AID 1159606; in the data active = inhibition above about 50%
The depositor's hits bear a star; u = inconclusive; x = not tested or not shown; ! = a repeat was not active.

SMILES	HSP90 inh	LGR2 antag	TROY NFkB inh	TWEAK Fn14 block
COc1ccc(C(=O)Nc2cccc(-c3nnc(-c4ccco4)o3)c2)cc1	2	x	23	57*
COc1ccc2c3c(n(C)c2c1)[C@@H](CO)N(C(=O)c1ccc(F)cc1)CC31CN(C)C1	x	-9	x	x
O=C(CCc1ccc(O)cc1)NN=Cc1ccc2c(c1)OCO2	x	-13	-24	-30
CC1CN(c2nc3ccccn3c(=O)c2/C=C(\C#N)C(N)=O)CC(C)O1 (stereo not given)	-1	-8	-22	91*
COc1ccccc1CNc1nc(NCC2CC2)nc2ccsc12	x	4	20	4
O=C(CCN1CCCCC1)NCC[C@@H]1CC[C@H](NC(=O)C2CCOCC2)[C@@H](CO)O1	x	-2	x	x
Cc1cc(=O)n(-c2ccc(C(=O)O)cc2)[nH]1	3	8	-5	-3
Cc1onc(-c2c(F)cccc2Cl)c1C(=O)OCC(=O)c1c[nH]c2ccccc12	-4	-3	28	58*
CCCCCCCCCCCCCCCC[n+]1cccc(C(=O)N(CC)CC)c1	1	-2	57*!	-15
CC(=O)c1c(C)[nH]c(C(=O)OCC(=O)Nc2ccc(Cl)c(S(=O)(=O)N(C)C)c2)c1C	-2	15	22	54*
CC(SCc1cn2cc(Cl)ccc2n1)C(=O)O (stereo not given)	2	x	x	76*
Cc1cc(C=C2C(=O)c3ccccc3C2=O)c(C)n1C	8	-37	46	29
CCn1c(SCC(=O)Nc2nc(-c3ccc(C)cc3)cs2)nnc1-c1ccccc1O	-2	x	50*	47
C[C@@H]1CN([C@@H](C)CO)C(=O)Cc2cc(NC(=O)Cc3cn(C)c4ccccc34)ccc2O[C@@H]1CN(C)S(=O)(=O)c1ccccc1	x	-1	x	x
N#C[C@H]1[C@@H](c2ccccc2-c2ccc(F)cc2)[C@@H](CO)N1C(=O)NC1CCCC1	x	-18	x	x
Cc1ccc(/C=N/NC(=O)Cn2nnc(N)n2)o1	-1	6	-1	87*
C[C@@H]1CN([C@H](C)CO)S(=O)(=O)c2ccc(-c3cncnc3)cc2O[C@@H]1CN(C)C(=O)c1ccc2c(c1)OCO2	x	10	x	x
COc1ccc2c3c([nH]c2c1)[C@@H](CO)N(C(=O)c1cccc(F)c1)CC31CCN(S(=O)(=O)c2cccs2)CC1	x	10	x	x
O=C(C1CCCC1)N1[C@@H]2CN(S(=O)(=O)c3ccccc3)c3ccccc3[C@@H]2[C@@H]1CO	x	-18	x	x
O=C(O)C1CC=CCC1C(=O)Nc1ccc(F)c(F)c1 (stereo not given)	-3	x	-5	-1
O=C(Nc1ccc(Cl)cc1)Nc1nnc(-c2ccncc2)s1	6	u	41	81*
Oc1[nH]c2ccc(Br)cc2c1N=NC(=S)Nc1ccc(F)cc1	1	1	-3	63*
O=C1NC2(CCN(Cc3ccccc3)CC2)Oc2ccccc21	1	2	10	5
COc1ccccc1N(C(=O)CCl)c1cn(C(C)=O)c2ccccc12	6	48	-13	73*
CCc1cccc(CC)c1NC(=O)/C(C#N)=C/c1ccccc1C(F)(F)F	-1	41	42	83*
SMILES	HSP90 inh	LGR2 antag	TROY NFkB inh	TWEAK Fn14 block
CC12CCC(=O)C=C1CCC1C2CCC2(C)C(c3csc(N)n3)CCC12 (stereo not given)	x	8	51*	57*
C[C@@H]1CN([C@H](C)CO)C(=O)Cc2cc(NS(=O)(=O)c3ccccc3)ccc2O[C@@H]1CN(C)C(=O)Nc1ccccc1	x	-14	x	x
O=C(N/N=C/c1cccc(F)c1)c1c(O)c2c([nH]c1=O)CCCC2	-1	-45	53*	-10
CCOC(=O)c1c(NC(=O)CC2SC(N)=NC2=O)sc2c1CCC(C)C2 (stereo not given)	59*	8	14	-15
CC=Cc1ccc2n(c1=O)C[C@@H]1[C@@H](CO)[C@H](C(=O)NCc3ccccc3)N(CC)[C@H]21 (mixture of isomers)	x	1	x	x
CCCN1[C@@H]2c3ccc(C4=CCCC4)c(=O)n3C[C@H]1[C@H](CO)[C@H]2C(=O)NCCOC	x	7	x	x
Cc1cc(F)ccc1S(=O)(=O)N(C(=O)c1ccncc1)c1ccc(OC(=O)c2ccncc2)cc1	2	14	62*	56*
COc1cc2[nH]c3c(N4CCN(c5ccccn5)CC4)ncnc3c2cc1OC	0	x	38	73*
COc1ccc(S(=O)(=O)Nc2ccc3c(c2)C(=O)N([C@@H](C)CO)C[C@@H](C)[C@H](CN(C)C(=O)CCCN(C)C)OCCCC[C@@H](C)O3)cc1	x	-7	x	x
CC(C)(C)C(=O)Nc1sc2c(c1C#N)CCC2	-3	-9	-3	-1
CCCOc1ccccc1N/C(N)=N/c1nc(C)cc(C)n1	0	-8	-3	3
CNC(=O)N(O)C1N(NC(=O)Nc2ccccc2)C(=S)SC1(C)C (stereo not given)	0	2	-10	1
Cc1onc(-c2c(F)cccc2Cl)c1C(=O)Nc1cc(S(=O)(=O)N2CCCCC2)ccc1O	x	11	64*	64*
N#Cc1ccc(-c2ccc3c(c2)[C@H]2[C@H](CCN2C(=O)C2CCC2)[C@H](CO)N3)cc1	x	-5	x	x
C=C1[C@@H](O)[C@H](CC(C)C)N(Cc2ccccc2Br)S1(=O)=O	x	48	18	79*
NCC[C@@H]1CC[C@@H](NS(=O)(=O)Cc2ccccc2)[C@@H](CO)O1	x	2	x	x
COc1cc2ccccc2cc1C(=O)O	1	x	-16	-12
CN1C(=O)C(=O)/C(=C(/O)c2ccc(Br)cc2)C1c1ccc(Cl)cc1 (stereo not given)	3	1	-10	95*
CO[C@@H]1CN(C)C(=O)c2cc(NS(=O)(=O)Cc3ccccc3)ccc2OC[C@@H](C)NC[C@H]1C	x	8	x	x
NC(=S)N/N=C/c1ccccc1OCCSc1ccc(Cl)cc1	4	30	20	61*
O=C(/C=C/c1cccs1)Nc1scc(-c2ccccc2)c1C(=O)O	5	x	15	60*
O=C(/C=C/c1ccccc1)/C=C/c1ccccc1	-2	-44	27	90*
C[C@H]1CCCCO[C@H](CN(C)C(=O)Cc2ccccc2)[C@@H](C)CN([C@@H](C)CO)C(=O)c2cc(NC(=O)Nc3ccc(F)cc3)ccc2O1	x	-14	x	x
Cc1ccccc1C1NC(=O)c2ccccc2O1 (stereo not given)	1	14	-8	88*

Screens (PubChem BioAssay)
